Our source for the growth values is PubChem BioAssay (NCI).

About 83,000 compounds went through this panel and 20% of them were active in at least one assay; those are over-represented in the sample as a whole.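 48-hour exposure, single concentration, 96-well plates; percent growth endpoint where 0 means no net growth. Active: below 10.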 Values without a mark were called inactive. Active and inactive are the calls of the source.

Among the test systems are T-47D breast; MDA-MB-435 melanoma; SW-620 colon; MCF7 breast; HCT-116 colon; HCC-2998 colon; KM12 colon.
Assay in all cases: NCI-60 one-dose screen, 48 h (100 = growth as untreated, 0 = no growth, -100 = all killed)
Details in all cases: 10 µM unless noted

As for `S=C(Sc1ccc(Cl)cc1)Sc1ccc(Cl)cc1`, the growth in the assay with T-47D breast was -1.08% (active); with MDA-MB-435 melanoma, 19.6%; in the assay with SW-620 colon, -68% (active); in the assay with MCF7 breast it was 24%; with HCT-116 colon, -68.4% (active); with HCC-2998 colon, 24.1%. Further, in the assay on KM12 colon, the growth was 41%.
For `C=C1C(=O)C2CCC1C2` (stereo not given), the growth in the assay with T-47D breast was 98.7%; with MDA-MB-435 melanoma, 105%; in the assay on SW-620 colon, 101%; in the assay on MCF7 breast it was 109%; with HCT-116 colon it was 105%; in the assay with HCC-2998 colon, 97%. In the assay on KM12 colon, the growth was 96.5%.
On to `NCC(O)C(O)C(O)C(O)CO` (stereo not given), for which the growth is 84.1% with T-47D breast; 100% with MDA-MB-435 melanoma; 97.2% in the assay on SW-620 colon; 97.1% in the assay with MCF7 breast; 86.4% with HCT-116 colon; 99.1% in the assay on HCC-2998 colon. Besides, in the assay with KM12 colon, the growth was 98.5%.
Regarding `NC(=S)N/N=C/c1ccc(Cl)cc1`, the growth in the assay on T-47D breast was 86.8%; in the assay with MDA-MB-435 melanoma, 110%; with SW-620 colon, 113%; with MCF7 breast it was 93.4%; in the assay with HCT-116 colon it was 100%; in the assay on HCC-2998 colon it was 96.2%. In the assay with KM12 colon, the growth was 113%.
On to `CN(C)c1ccc2c(N(C)C)cc(N(C)C)nc2c1`, for which the growth in the assay with T-47D breast is 56%; in the assay with MDA-MB-435 melanoma, 80.2%; in the assay with SW-620 colon, 51.6%; with MCF7 breast it was 13.9%; in the assay on HCT-116 colon, 48.1%; in the assay with HCC-2998 colon, 118%. Also, in the assay on KM12 colon, the growth is 78.3%.
On to `O=Cc1ccc(Cl)c(Cl)c1`, for which the growth in the assay with T-47D breast is 115%; in the assay with MDA-MB-435 melanoma, 110%; with SW-620 colon, 118%; in the assay with MCF7 breast it was 98.4%; with HCT-116 colon, 107%; in the assay on HCC-2998 colon it was 97.2%. Besides, the growth with KM12 colon was 113%.
Turning to `C/C(O)=C(/C=N/C(=S)Nc1ccccc1)C(=O)Nc1ccccc1C`, the growth is 79.6% with T-47D breast; 111% in the assay with MDA-MB-435 melanoma; 106% in the assay on SW-620 colon; 94.9% in the assay with MCF7 breast; 109% in the assay with HCT-116 colon; 109% in the assay with HCC-2998 colon. Besides, the growth in the assay with KM12 colon is 100%.
Take `OCC1OC(n2ccc3c2ncn2ncnc32)C(O)C1O` (stereo not given): the growth was 10.9% in the assay on T-47D breast; 62.1% in the assay on MDA-MB-435 melanoma; 26.2% in the assay on SW-620 colon; 9.97% (active) with MCF7 breast; 20.5% with HCT-116 colon; 29.1% in the assay on HCC-2998 colon. For the same molecule, the growth in the assay on KM12 colon is 27.6%.
In the case of `Cc1ccc(OC(=O)c2ccccc2)cc1`, the growth is 108% with T-47D breast; 112% in the assay with MDA-MB-435 melanoma; 111% with SW-620 colon; 97.4% with MCF7 breast; 105% in the assay with HCT-116 colon; 107% in the assay on HCC-2998 colon. Further, the growth in the assay with KM12 colon is 108%.
`CC1CN(CCO)CC(C)O1` (stereo not given): the growth is 93% with T-47D breast; 102% in the assay with MDA-MB-435 melanoma; 102% with SW-620 colon; 109% with MCF7 breast; 112% in the assay on HCT-116 colon; 119% in the assay on HCC-2998 colon. Moreover, the growth in the assay with KM12 colon is 101%.
`Nc1ccccc1SC1CC(=O)N(c2ccc(Cl)c(Cl)c2)C1=O` (stereo not given): the growth with T-47D breast was 74.8%; in the assay on MDA-MB-435 melanoma it was 101%; in the assay on SW-620 colon, 98.8%; with MCF7 breast, 112%; with HCT-116 colon, 87.4%; in the assay with KM12 colon, 100%.
Turning to `COC1=C(OC)C(=O)C(SC/C=C(\C)CCCC(C)CCCC(C)CCCC(C)C)=CC1=O` (stereo not given), the growth in the assay on T-47D breast was 12.5%; in the assay with MDA-MB-435 melanoma, 18.5%; with SW-620 colon, 18.7%; with MCF7 breast it was 4.9% (active); in the assay with HCT-116 colon it was 9.93% (active); with KM12 colon it was 11.6%.
In the case of `Cc1ccc(NC(=O)c2ccccc2Cl)cc1`, the growth with T-47D breast was 112%; in the assay with SW-620 colon, 109%; in the assay on MCF7 breast it was 99.4%; in the assay with HCT-116 colon, 114%; in the assay with HCC-2998 colon it was 124%.
Turning to `CCOc1ccccc1NC(=O)CCl`, the growth with T-47D breast is 75.3%; with MDA-MB-435 melanoma, 83.9%; in the assay on SW-620 colon, 98.4%; with MCF7 breast it was 46.6%; with HCT-116 colon, 75.8%; with HCC-2998 colon, 110%. For the same molecule, in the assay on KM12 colon, the growth is 97.1%.
With `Cc1cc(NC(=O)c2ccccc2)c(Cl)cc1N`, the growth was 98% with T-47D breast; 97.4% with MDA-MB-435 melanoma; 84.9% in the assay on MCF7 breast; 103% in the assay on HCT-116 colon; 102% with HCC-2998 colon.
Take `Nc1ncnc(Nc2ccccc2)n1`: the growth with T-47D breast is 96.3%; with MDA-MB-435 melanoma, 107%; in the assay with SW-620 colon it was 101%; in the assay on MCF7 breast it was 101%; in the assay on HCT-116 colon, 118%; with KM12 colon it was 120%.
Take `N#Cc1ccc(OC(=O)Nc2c(Cl)cc(Cl)cc2Cl)cc1`: the growth in the assay with T-47D breast was 91.6%; with MDA-MB-435 melanoma, 96.4%; with MCF7 breast, 100%; in the assay on HCT-116 colon, 101%; in the assay with HCC-2998 colon, 110%; in the assay on KM12 colon it was 107%.
Consider `Nc1cccc2cccc(O)c12`, for which the growth in the assay on T-47D breast is 102%; with MDA-MB-435 melanoma it was 108%; with SW-620 colon, 67.4%; with MCF7 breast, 79.9%; in the assay on HCT-116 colon, 78.8%; in the assay with KM12 colon, 128%.
For the molecule `Cc1ccc(S(=O)(=O)Oc2ccc3sc4c(CO)ccc(NCCN(C)C)c4c(=O)c3c2)cc1`, the growth in the assay on T-47D breast was -51.8% [100 µM] (active); with SW-620 colon it was -88% [100 µM] (active); in the assay with MCF7 breast, -76.1% [100 µM] (active); in the assay with HCT-116 colon, -75.9% [100 µM] (active); with HCC-2998 colon it was -88.2% [100 µM] (active); in the assay with KM12 colon, -68.6% [100 µM] (active).
In the case of `Oc1cccnc1CN1CCCC1`, the growth in the assay with T-47D breast was 95.2%; in the assay with MDA-MB-435 melanoma, 107%; with SW-620 colon, 105%; in the assay on MCF7 breast it was 93.9%; with HCT-116 colon, 116%; in the assay with KM12 colon, 113%.
For `COc1ccc(Br)c(C=O)c1`, the growth with T-47D breast was 69.9%; in the assay on MDA-MB-435 melanoma, 49.8%; with MCF7 breast it was 31.5%; with HCT-116 colon, 22.5%; in the assay with HCC-2998 colon, 86%; in the assay on KM12 colon it was 93.7%.
